Results from PubChem BioAssay AID504727 (Broad Institute, 2011).
Active and inactive are the calls of the source.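 Rule for the calls: active = fitted half-maximal concentration AC50 at or below ten times the highest valid tested dose, with signal falling as DNA is displaced (actives reach about 34 µM in these data); inconclusive = flat fit at moderate signal loss, or poor fit quality; inactive = the rest, including signal rising instead of falling.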

Assay: acridine orange-DNA binding displacement – biochemical, fluorescence polarization, cherry-picked samples, set 2, artefact control for KSHV LANA DNA-binding inhibitor project, dose response (AID 504727)
Conditions: series mostly up to 35 µM

Structure (SMILES)	AC50
CCN(CC)CCCNc1ccc2ncn3c4ccc(O)cc4c(=O)c1c23	6910 nM (active)
O=C(c1cnn2c(-c3ccccc3)cc(-c3ccccc3)nc12)N1CCN(Cc2ccccc2)CC1	inactive
O=C(CSc1cccc2cccnc12)N/N=C/c1ccc(O)cc1	inactive
O=C(c1ccccc1)c1ccc(O)cc1O	7300 nM (active)
CC(=O)N/C(=C/c1ccc(OS(=O)(=O)c2ccc(C)cc2)cc1)C(=O)Nc1ccc(C(=O)O)cc1	inactive
CCOc1ccc2noc3c2c1C(=O)c1ccccc1-3	728 nM (active)
Cc1cc(=O)c2c([nH]1)c(C)cc1[nH]c(C)c(C)c12	inactive
Nc1cccc2cc(S(=O)(=O)O)ccc12	inactive
CCC1(c2ccccc2)NC(=O)N(CC(=O)Nc2ccc(OC)nc2)C1=O (stereo not drawn)	7640 nM (active)
NNC(=O)C1C(O)CCC2CN3CCc4c([nH]c5ccccc45)C3CC21 (stereo not drawn)	inactive
O=C(O)CCN1C(=O)/C(=C\c2ccc(-c3nc4ccccc4s3)o2)SC1=S	inactive
CCOC(=O)C(C)(C)N(Cc1ccccc1C)S(=O)(=O)c1ccc(Cl)c([N+](=O)[O-])c1	inactive
CCN(CC)CCCC(C)n1c2nc(=O)[nH]c(=O)c-2nc2cc(Cl)ccc21 (stereo not drawn)	316 nM (active)
Nc1ccc(-c2c3ccc(=O)cc-3oc3cc(O)ccc23)cc1C(=O)O	1070 nM (active)
O=C1NC(=S)S/C1=C\C=C\c1ccc([N+](=O)[O-])o1	inactive
CCC(C)[C@H](NC(=O)[C@@H]1Cc2ccccc2CN1)C(=O)Nc1ccc2c(c1)OCO2 (stereo partly drawn)	inactive
Cc1c(C#N)c(=O)c(-[n+]2ccccc2)c([S-])n1-c1ccc(Cl)cc1	inactive
COc1ccc(N=C2SC(CC(=O)Nc3ccccc3)C(=O)N2Cc2ccco2)cc1 (stereo not drawn)	inactive
Nc1nnc(CC(=O)N/N=C/c2cc([N+](=O)[O-])cc(Br)c2O)s1	inactive

Structure (SMILES)	AC50
O=C(O)Cc1c[nH]c2cccc(O)c12	inactive
O=C1c2cccc3c(O)ccc(c23)C(=O)N1Cc1ccco1	1190 nM (active)
CC(Sc1nc2ccccc2s1)C(=O)Nc1nnc(C(C)C)s1 (stereo not drawn)	inactive
COc1ccccc1C(=O)NCC(=O)OCC(=O)N(CC(C)C)c1c(N)n(Cc2ccccc2)c(=O)[nH]c1=O	inactive
C=C(C)C(=O)Nc1cccc(C2=NOC3(C2)C[C@@H](C(N)=O)N(C(=O)C2(C)CC2)C3)c1 (stereo partly drawn)	inactive
O=C(O)CC1(CC(=O)NCc2ccncc2)CCCCC1	inactive
Cc1c(NC(=O)CCC2CCCCC2)cc(C(=O)N2CCOCC2)cc1[N+](=O)[O-]	inactive
COc1cccc2[nH]c(C(=O)NC(C)c3ccccc3)cc12 (stereo not drawn)	inactive
O=C(Nc1ccccc1F)c1coc(=O)c(Br)c1	inactive
CC1CC(C)(C)NC(=S)N1CC(=O)N(C)Cc1ccccc1 (stereo not drawn)	inactive
COc1ccc(S(=O)(=O)N2CCC(C(=O)N3CCCCC3)CC2)cc1	inactive
O=C(O)c1ccccc1NC(=O)c1cc(-c2ccccc2)nc2ccccc12	inactive
O=C(O)COc1ccc2c(c1)O/C(=C\c1ccco1)C2=O	inactive
Cc1n[nH]c(C)c1N1C(=O)c2cccc3c(N4CCCCCC4)ccc(c23)C1=O	33600 nM (active)
CSCCC(NC(=O)c1ccccc1Cl)C(=O)N1CCCC(C)C1 (stereo not drawn)	inactive
Cc1noc(C)c1-c1nc(CSc2ccccc2)no1	inactive
NC(=S)COc1ccccc1	inactive
Cc1nnc(NC(=O)CN2C(=O)NC3(CCCC3)C2=O)s1	inactive
CCCCNc1c2c3c(cccc3n(C)c1=O)C(=O)c1ccccc1-2	2250 nM (active)
